Measurements reported in PubChem BioAssay (NCATS).
Results filed as inconclusive are left out. Activity calls are given as the source filed them. Calls follow the shape of the dose curve; as a rule, active = well fitted curve in the direction sought with a large enough effect; inconclusive = small, poorly fitted or top-dose-only effect, or another doubt; inactive = no such curve, though single readings can be large; an effect the other way counts as inactive or inconclusive.

Key:
[1] = qHTS of pediatric cancer cell lines to identify multiple opportunities for drug repurposing: Primary screen for TC32 cells (AID 1347089); also: nearly all actives have a fitted effect of over 60% in size
Procedure, shortened: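 Measured quantity: luminescence from CellTiter-Glo, reflecting metabolically active TC32 cells following 48 h of compound. Curves came straight from multi-point titrations, with 8 or 11 points in primary and 11 in confirmatory screening.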

[2] = qHTS of pediatric cancer cell lines to identify multiple opportunities for drug repurposing: Primary screen for DAOY cells (AID 1347090); also: nearly all actives have a fitted effect of over 55% in size; also: potency is read from the fitted curve at half-maximal effect
Procedure, shortened: (§1)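 Eight- or eleven-point concentration series, 48 h treatment at 37 degrees C in growth media; readout CellTiter-Glo luminescence. Potency and efficacy were taken from the concentration-response curves.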

[3] = qHTS of pediatric cancer cell lines to identify multiple opportunities for drug repurposing: Primary screen for BT-37 cells (AID 1347094); also: potency is read from the fitted curve at half-maximal effect
Procedure, shortened: (§2)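 Viability was measured as metabolically active cells after 48 hours of treatment, read by CellTiter-Glo luminescence. Compounds were tested at multiple final concentrations, giving concentration-response curves.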

[4] = qHTS of pediatric cancer cell lines to identify multiple opportunities for drug repurposing: Primary screen for U-2 OS cells (AID 1347096); also: nearly all actives have a fitted effect of over 50% in size
Procedure, shortened: (§3)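 Cells (500-1,000/well) in growth media were settled 5 h at 37 degrees C, then given compounds for 48 h. Viability was read as CellTiter-Glo luminescence. Primary runs used MIPE at 11 points (0.78 nM-46 µM) and NPC at 8 points (0.59 nM-46 µM); follow-ups used 11 points.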

[5] = qHTS of pediatric cancer cell lines to identify multiple opportunities for drug repurposing: Primary screen for Saos-2 cells (AID 1347097); also: nearly all actives have a fitted effect of over 40% in size; also: potency is read from the fitted curve at half-maximal effect
Procedure, shortened: as §2

[6] = qHTS of pediatric cancer cell lines to identify multiple opportunities for drug repurposing: Primary screen for SK-N-SH cells (AID 1347098); also: nearly all actives have a fitted effect of over 65% in size; also: potency is read from the fitted curve at half-maximal effect
Procedure, shortened: (§4)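 Cells (500-1,000/well) rested 5 h, then received compounds for 48 h; metabolically active cells were measured by CellTiter-Glo luminescence. Final concentrations spanned up to 46 µM (MIPE, 11-point) or 0.59 nM-46 µM (NPC, 8-point) in primary screens, 11-point in follow-ups.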

[7] = qHTS of pediatric cancer cell lines to identify multiple opportunities for drug repurposing: Primary screen for BT-12 cells (AID 1347101); also: nearly all actives have a fitted effect of over 25% in size; also: potency is read from the fitted curve at half-maximal effect
Procedure, shortened: as §4

[8] = qHTS of pediatric cancer cell lines to identify multiple opportunities for drug repurposing: Primary screen for Rh18 cells (AID 1347102); also: nearly all actives have a fitted effect of over 65% in size; also: potency is read from the fitted curve at half-maximal effect
Procedure, shortened: as §3

[9] = qHTS of pediatric cancer cell lines to identify multiple opportunities for drug repurposing: Primary screen for OHS-50 cells (AID 1347103); also: nearly all actives have a fitted effect of over 40% in size; also: potency is read from the fitted curve at half-maximal effect
Procedure, shortened: as §4

[10] = qHTS of pediatric cancer cell lines to identify multiple opportunities for drug repurposing: Primary screen for RD cells (AID 1347104); also: nearly all actives have a fitted effect of over 55% in size; also: potency is read from the fitted curve at half-maximal effect
Procedure, shortened: as §2

[11] = qHTS of pediatric cancer cell lines to identify multiple opportunities for drug repurposing: Primary screen for MG 63 (6-TG R) cells (AID 1347105); also: nearly all actives have a fitted effect of over 50% in size; also: potency is read from the fitted curve at half-maximal effect
Procedure, shortened: as §2

[12] = qHTS of pediatric cancer cell lines to identify multiple opportunities for drug repurposing: Primary screen for control Hh wild type fibroblast cells (AID 1347106); also: nearly all actives have a fitted effect of over 55% in size; also: potency is read from the fitted curve at half-maximal effect
Procedure, shortened: as §3

[13] = qHTS of pediatric cancer cell lines to identify multiple opportunities for drug repurposing: Primary screen for NB-EBc1 cells (AID 1347095); also: potency is read from the fitted curve at half-maximal effect
Procedure, shortened: as §2

[14] = qHTS of pediatric cancer cell lines to identify multiple opportunities for drug repurposing: Primary screen for LAN-5 cells (AID 1347100); also: potency is read from the fitted curve at half-maximal effect
Procedure, shortened: as §3

[15] = qHTS of pediatric cancer cell lines to identify multiple opportunities for drug repurposing: Primary screen for SJ-GBM2 cells (AID 1347091); also: potency is read from the fitted curve at half-maximal effect
Procedure, shortened: as §1

[16] = qHTS of pediatric cancer cell lines to identify multiple opportunities for drug repurposing: Primary screen for A673 cells (AID 1347092); also: potency is read from the fitted curve at half-maximal effect; nearly all actives have a fitted effect of over 45% in size
Procedure, shortened: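 Cells are plated, rested 5 h, dosed by pintool, incubated 48 h, then lysed with CellTiter-Glo and read by luminescence. DMSO is the neutral control; bortezomib at 2.3 uM final is the positive control.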

[17] = qHTS of pediatric cancer cell lines to identify multiple opportunities for drug repurposing: Primary screen for SK-N-MC cells (AID 1347093); also: potency is read from the fitted curve at half-maximal effect
Procedure, shortened: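 Metabolically active cells were quantified by ATP-dependent luminescence (CellTiter-Glo, 15 min at room temperature) following 48 h treatment. Cells had been plated at 500-1,000 per well and settled for 5 h beforehand.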

[18] = qHTS of pediatric cancer cell lines to identify multiple opportunities for drug repurposing: Primary screen for Rh30 cells (AID 1347107); also: nearly all actives have a fitted effect of over 75% in size; also: potency is read from the fitted curve at half-maximal effect
Procedure, shortened: as §3

[19] = qHTS of pediatric cancer cell lines to identify multiple opportunities for drug repurposing: Primary screen for NB1643 cells (AID 1347099); also: potency is read from the fitted curve at half-maximal effect; nearly all actives have a fitted effect of over 50% in size
Procedure, shortened: as §2

Measured: Potency

CC=CCC=CCCC(=O)[C@H]1O[C@@H]1C(N)=O
active: [5] 18.7 µM
not listed: [13] | [14] | [15] | [16] | [17] | [18] | [19]
inactive: all other assays above

Cc1ccc([C@@H]2O[C@H](CO)[C@@H](O)[C@H](O)[C@@H]2O)cc1Cc1ccc(-c2ccc(F)cc2)s1
active: [5] 14.8 µM | [9] 34.3 µM
inactive: [1] | [2] | [13] | [14] | [8] | [11] | [12]

CN(C[C@@H]1COCCO1)S(=O)(=O)Nc1ccc2ccc3ncc(-c4cnn(C)c4)cc3c(=O)c2c1
inactive: [1] | [11] | [12] | [18]
active: [15] 0.372 µM | [16] 7.43 µM | [17] 2.96 µM | [13] 7.43 µM | [6] 17.1 µM | [14] 14.8 µM | [8] 14.8 µM | [9] 1.22 µM

CC=C(C)C(=O)O[C@H]1C(C)=C[C@]23C(=O)[C@@H](C=C(CO)[C@@H](O)[C@]12O)[C@H]1[C@@H](C[C@H]3C)C1(C)C
active: [15] 18.7 µM | [16] 0.0148 µM | [17] 4.69 µM | [3] 24.3 µM | [13] 14.8 µM | [5] 0.296 µM | [9] 21.7 µM
inactive: [1] | [6] | [18]

O=C1NC(=O)C(=Cc2ccc3c(c2)OC(F)(F)O3)S1
active: [2] 23.5 µM | [17] 3.32 µM | [6] 12.1 µM
inactive: [1] | [8] | [12]

O=C(Nc1ccccc1Br)N[C@@H]1CCN(c2ccc(C(F)(F)F)cn2)C1
active: [2] 11.8 µM | [5] 18.7 µM
inactive: [1] | [4] | [8] | [12]

COc1cc(N2CCC(N3CCN(C)CC3)CC2)ccc1Nc1ncc(Cl)c(Nc2ccccc2S(=O)(=O)C(C)C)n1
inactive: [1] | [2] | [3]
active: [17] 0.001 µM | [6] 4.82 µM | [14] 0.001 µM | [12] 29.6 µM | [18] 1.05 µM

NC(=O)c1cnc(-c2ccc(C3(N)CCC3)cc2)c(-c2ccccc2)c1
inactive: [1] | [2] | [3] | [13] | [4] | [8] | [12] | [18]
active: [17] 1.48 µM | [9] 2.73 µM

N#CC(=C(N)Sc1ccccc1N)C(C#N)=C(N)Sc1ccccc1N
active: [2] 23.5 µM | [16] 2.35 µM | [17] 2.96 µM | [5] 29.6 µM | [19] 20.9 µM | [7] 13.7 µM | [9] 27.3 µM | [10] 5.26 µM
inactive: [1] | [13] | [4] | [12]

CCc1ccc(C=C2SC(=S)NC2=O)cc1
active: [19] 23.5 µM
not listed: [5] | [9] | [13] | [15] | [16]
inactive: all other assays above

COc1cc(NC(=O)c2ccc(-c3ccc(Cl)cc3)o2)cc(OC)c1
active: [2] 2.96 µM | [16] 7.43 µM | [6] 1.52 µM | [19] 6.62 µM | [11] 7.43 µM | [12] 10.5 µM | [18] 7.43 µM
inactive: [1] | [13] | [5] | [7] | [8] | [9]

COc1ccc(C2CC(c3ccccc3)=NN2c2ccc(S(N)(=O)=O)cc2)cc1 (configuration not stated)
active: [17] 18.7 µM | [3] 12.2 µM | [5] 16.6 µM | [7] 21.7 µM
inactive: [1] | [2] | [6] | [11] | [12]

CC(=O)OC1C(C)OC(Oc2c(-c3ccc(O)cc3)oc3cc(O)cc(O)c3c2=O)C(O)C1OC(C)=O (configuration not stated)
active: [16] 11.8 µM | [3] 27.3 µM | [5] 18.7 µM
inactive: [1] | [2] | [6] | [11] | [12]

CC(C)=CC[C@@H](O)C1=CC(=O)c2c(O)ccc(O)c2C1=O
inactive: [1] | [4]
active: [15] 1.05 µM | [16] 0.935 µM | [17] 1.05 µM | [3] 13.7 µM | [13] 0.743 µM | [5] 18.7 µM | [6] 6.81 µM | [19] 3.32 µM | [14] 14.8 µM | [7] 17.2 µM | [9] 10.9 µM | [10] 26.4 µM

CNC1CCC(N(Cc2cccc(-c3ccncc3)c2)C(=O)c2sc3c(F)ccc(F)c3c2Cl)CC1 (configuration not stated)
inactive: [1]
active: [16] 23.5 µM | [17] 1.18 µM | [5] 18.7 µM | [6] 19.2 µM | [19] 18.7 µM | [9] 24.3 µM | [10] 10.5 µM | [11] 23.5 µM

O=C1c2c(O)cc(O)cc2O[C@H](c2cc(O)c(O)c(O)c2)[C@H]1O
active: [16] 14.8 µM | [17] 4.18 µM | [5] 23.5 µM | [19] 23.5 µM | [14] 26.4 µM
inactive: [1] | [15] | [4] | [12] | [18]
